This is an account of results in PubChem BioAssay (NCI).

The structures appear in SMILES notation. About 83,000 compounds went through this panel and 20% of them were active in at least one assay; those are over-represented in the sample as a whole.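 Cell lines were cultured in 96-well plates, exposed to a single compound concentration, and assessed for percent growth 48 hours later.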 The source made the active and inactive calls. The calls were made as follows: active = growth percent below 10; inactive = the rest.

The experiment has as its system CCRF-CEM leukemia. The experiment can be described thus: NCI-60 one-dose screen, 48 h (100 = growth as untreated, 0 = no growth, -100 = all killed). Conditions: 10 µM.
On to `COc1ccc(C2c3sc4ccc(C)cc4c3Oc3nc(N)nc(N)c32)cc1` (configuration not stated), for which the growth is 82.8% (inactive).

Turning to `Cc1cc(N=C2NC(=O)S/C2=C\c2ccc(F)cc2)n[nH]1`, the growth was 9.4% (active).

For `O=C(CC(=O)Nc1ccc(Oc2ncnc3scc(Nc4n[nH]c(=S)s4)c23)cc1)Nc1ccc(Cl)cc1`, the growth was 58.1% (inactive).

On to `O=C1NC2C=CC=CC2/C1=C1/SC(=S)N(C2CC(=O)N(c3ccc(Br)cc3)C2=O)C1=O` (configuration not stated), for which the growth was 53.9% (inactive).

`CC1(C)CC(=O)C2=C(C1)N(Cc1ccc(C(=O)O)cc1)C1=C(C(=O)CC(C)(C)C1)C2c1ccc(Cl)cc1`: the growth is 102% (inactive).

For the compound `Cc1ccc2c(c1)C(=O)/C(=C/c1ccc([N+](=O)[O-])cc1)S2`, the growth was 109% (inactive).

For the compound `Cn1cc(-c2nc(N)nnc2-c2c[nH]c3ccccc23)c2cc(Br)cnc21`, the growth is 20.5% (inactive).

On to `Cc1ccc2c(c1)C(=O)/C(=C/c1c[nH]c3ccccc13)S2`, for which the growth was 29.2% (inactive).

On to `COc1cccc(O)c1/C=C1\SCc2cc3c(OC)cccc3[o+]c21`, for which the growth is 101% (inactive).

Regarding `COc1cc(C2CC(c3ccc(Oc4ccc(Cl)cc4)cc3)=NN2c2nc(-c3ccc(Cl)cc3)c(C#N)c(N3CCOCC3)n2)cc(OC)c1OC` (configuration not stated), the growth was 111% (inactive).

Regarding `Cc1ccc2sc3c(c2c1)Oc1nc[nH]c(=O)c1C3c1cccc(F)c1` (configuration not stated), the growth is 107% (inactive).

`Cc1cc(N=C2NC(=O)/C(=C/c3cc(C(C)(C)C)c(O)c(C(C)(C)C)c3)S2)n[nH]1`: the growth is 13% (inactive).

Regarding `COc1ccc(C2c3sc4ccc(C)cc4c3Oc3nc[nH]c(=O)c32)cc1` (configuration not stated), the growth was 91.7% (inactive).

Turning to `COc1cccc(C(=O)CSc2nc(-c3ccc(OCc4ccccc4)c(OC)c3)c(C#N)c(=O)[nH]2)c1`, the growth was 101% (inactive).

As to `Cc1ccc(COc2ccc(NC(=O)Nc3ccc(Cl)c(C(F)(F)F)c3)cc2)cc1`, the growth was 60.7% (inactive).

As for `CC(C)(C)c1cc(/C=C2\S/C(=N/c3ncn[nH]3)NC2=O)cc(C(C)(C)C)c1O`, the growth is 11% (inactive).

As for `Cn1cc(/C=C(/SS/C(=C/c2cn(C)c3cccc(C(=O)O)c23)C(=O)O)C(=O)O)c2c(C(=O)O)cccc21`, the growth is 106% (inactive).

Turning to `COc1ccc(C(=O)COc2ccc(NC(=O)Nc3ccccc3)cc2)cc1`, the growth is 91% (inactive).

Take `CCn1c(SCC(=O)Nc2ccc(-c3nc4ccccc4[nH]3)cc2)nc2ccccc2c1=O`: the growth was 44.7% (inactive).

Turning to `O=C(CC(=O)Nc1ccc(Oc2ncnc3scc(Nc4n[nH]c(=S)s4)c23)cc1)Nc1ccc(Br)cc1`, the growth was 75.9% (inactive).

In the case of `O=C(Nc1ccc(Oc2ncnc3scc(Nc4n[nH]c(=S)s4)c23)cc1)C1(C(=O)Nc2cccc(C(F)(F)F)c2)CC1`, the growth was 111% (inactive).

On to `O=C1NC(=S)S/C1=C\c1cn(-c2ccccc2)nc1-c1ccc([N+](=O)[O-])cc1`, for which the growth was 18.5% (inactive).
